Measured values as given in PubChem BioAssay (NCI).
Compounds without any hit were thinned out: in the full panel of roughly 83,000, 20% have a hit.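 Treatment: one concentration, 48 hours, 96-well format. Scoring: percent growth, with anything below 10 considered active.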 Calls of active or inactive are those of the source.

system: KM12 colon; assay: NCI-60 one-dose screen, 48 h (100 = growth as untreated, 0 = no growth, -100 = all killed); settings: 10 µM
Protocol: Growth inhibition of the KM12 human tumor cell line is measured as a screen for anti-cancer activity. Cells are grown in 96 well plates and exposed to the test compound for 48 hours. Compounds are tested at a single concentration, which is 10^-5 M for most compounds. The reported endpoint is percent growth (GI% or GIPRCNT), where numbers from 0 - 100% represent growth inhibition, and numbers from -100% - 0 represent cell death. For example, a value of 40 represents 60% growth inhibition. A value of 0 means no net growth occurred over the course of the experiment. A value of -40 indicates 40% of cells at the beginning of the experiment died by the end of the experiment. A value of -100 means all cells are dead at the end of the experiment.
NCI-60 Human Tumor Cell Lines Screen was performed using the standard one-dose NCI protocol, which is described in more detail at https://dtp.cancer.gov/discovery_development/nci-60/default.htm.
Compounds with GIPRCNT values below 10 were considered active. Activity score was based on GIPRCNT using the following formula: […]
Score is 0 for GIPRCNT values of 100 or above, 50 for GIPRCNT values of 0, and 100 for GIPRCNT values of -100.

Compound | growth
COc1ccc(-c2nn(-c3cccc(Cl)c3)cc2-c2c(C#N)c(N)n(N)c(=O)c2C#N)cc1 | 62.3% (inactive)
Cc1cc(Cl)ccc1Nc1nc(C(F)(F)F)ccc1C(=O)N/N=C/c1cccc(O)c1 | 41.8% (inactive)
OCC1OC(n2ccc3c(NO)ncnc32)C(O)C1O (stereo not given) | -26.6% (active)
Nc1nc(N)c(N)c(Nc2ccc(CCO)cc2)n1 | 101% (inactive)
CCCc1nc(C(C)(C)O)c(C(=O)O)n1Cc1ccc(-c2ccccc2-c2nn[nH]n2)cc1 | 120% (inactive)
COc1cc(-c2nn(-c3cccc(NC(=O)CCN4CCN(c5ccccc5)CC4)c3)cc2-c2ccncc2)ccc1Cl | 13.3% (inactive)
CCOC(=O)CC(S(=O)(=O)c1ccccc1)S(=O)(=O)c1ccccc1 | 97.1% (inactive)
CC(=O)Nc1ccc(S(=O)(=O)c2ccnc3cc(Cl)ccc23)cc1 | 90.1% (inactive)
CC[N+](CC)=c1ccc2nc3c(cc(NCc4ccccc4)c4ccccc43)oc-2c1 | -88.6% (active)
O=C1CC(=O)N(C(=O)c2nn(-c3ccc(Cl)cc3)cc2O)N1 | 46.5% (inactive)
NC1=NC(c2ccccc2)C2=C(N1)/C(=C/c1ccccc1)CCC2 (stereo not given) | 47% (inactive)
COc1cc2cc(Oc3ccc(NC(=O)Nc4ccc(Cl)c(Cl)c4)cc3)c(C)nc2cc1OC | 13.9% (inactive)
Cc1ccc(/C=C2/C(=O)N(C)c3ccc(S(=O)(=O)Nc4ccc(C(C)(C)C)cc4)cc32)s1 | 82.4% (inactive)
CCCCN(CCCC)C(=O)[C@H](CC)[C@@H]1CC[C@@H](C)[C@@H]([C@H](C)[C@@H](O)[C@@H](C)C(=O)[C@H](CC)C2O[C@]3(C=CC(=O)[C@]4(CC[C@@](C)([C@H]5CC[C@](O)(CC)[C@H](C)O5)O4)O3)[C@H](C)C[C@@H]2C)O1 (stereo not given in full) | 55.6% (inactive)
Cc1cc(CCNC=O)c(C)c2c1sc1ccccc12 | 103% (inactive)
COc1cc(-c2nn(-c3cccc(NC(=O)NCCNS(=O)(=O)c4ccc(Cl)cc4)c3)cc2-c2ccncc2)ccc1Cl | 7.63% (active)
CCN(CC)CCCOc1cccc2c1C(=O)c1cccc(OCCCN(CC)CC)c1C2=O | 40.9% (inactive)
NC(N)=N/N=C(\N=Nc1ccccc1)c1ccc(Cl)cc1 | 20.8% (inactive)
CCOC(=O)C1C(C(=O)OCC)C2C(=O)C3C(C(=O)OCC)C(C(=O)OCC)C3C(=O)C12 (stereo not given) | 109% (inactive)
COc1cc(NC(=O)Nc2cnc(Nc3ccc(N4CCOCC4)cc3)nc2Oc2cccc(OC)c2)cc(OC)c1 | 53.3% (inactive)

Compound | growth
O=C1CSC(=S)N1/N=C/c1ccc(Cl)s1 | 97.5% (inactive)
CN(C)CCCOc1ccc(NC2=C(Cl)C(=O)C(Nc3ccc(OCCCN(C)C)cc3)=C(Cl)C2=O)cc1 | -63% (active)
N#CCc1csc(Cc2ccccc2)n1 | 101% (inactive)
COc1ccc(-c2nn(-c3cccc(Cl)c3)cc2-c2nc(N)[nH]c(=O)c2C#N)cc1 | 56% (inactive)
COc1ccc(-c2nc(-c3nc4ccc(C)cc4[nH]3)cc3c2[nH]c2ccccc23)cc1 | 21% (inactive)
c1ccc(CSc2ncccc2-c2nnc(SCCN3CCOCC3)o2)cc1 | 107% (inactive)
O=C(CNc1nnc(-c2cccnc2SCc2ccccc2)s1)Nc1nc(Cl)cc(Cl)n1 | 97.9% (inactive)
O=C(CCl)Nc1ccc(Cc2ccc(NC(=O)CCl)cc2)cc1 | 0.445% (active)
CC(C)(C)OC(=O)N1CCc2c(sc3ncnc(N/N=C/c4cccc5ccccc45)c23)C1 | 23.4% (inactive)
O=C(COc1cccc(/C=C2\CSc3ccccc3C2=O)c1)c1ccc(Cl)cc1 | -80.3% (active)
Cc1ccc(Cl)cc1NC(=O)CCl | 96.1% (inactive)
Cc1cc(SCc2ccccc2)nc(N)n1 | 115% (inactive)
CN1C(=O)C2(Nc3cc(Cl)ccc3S2)c2cc(Cl)ccc21 (stereo not given) | 99% (inactive)
COc1ccc(-c2nn(-c3cccc(Cl)c3)cc2/C=C2\NC(=S)N(c3ccc(Cl)cc3)C2=O)cc1 | 26.6% (inactive)
N#CC1=CC2CN(Cc3ccccc3)C1C1C(=O)N(c3ccccc3)C(=O)C21 (stereo not given) | 103% (inactive)
O=C(CSc1nccc(Nc2cccc3ccccc23)n1)c1ccc(Cl)cc1 | 94.7% (inactive)
COc1cc2cc(Oc3ccc(NC(=O)Nc4ccc(Cl)c(C(F)(F)F)c4)cc3)c(C)nc2cc1OC | -16.4% (active)
COc1cc(CNC(=O)C2CSC3(C)c4ccccc4C(=O)N23)cc(OC)c1OC (stereo not given) | 106% (inactive)
CCc1ccc(C2=NN(c3ccc(S(C)(=O)=O)cc3)C(=O)CC2)cc1 | 17.3% (inactive)
CS(=O)(=O)c1nccc(-c2c(-c3ccc(OCCc4ccccc4)cc3)nc3sccn23)n1 | 106% (inactive)
